# PubChem BioAssay AID1159580 (chemical genetic matrix, 2015)
# Among all 5,500 compounds or so, about 2,000 (36%) were called active. Another 18% or so got no clear call; they are omitted. The list shows a part of the results. Values without a mark were called inactive. Cut-off read from the data, not from the text of the source: active = normalized growth mostly below about 0.91 (no sharp cut-off); inconclusive = no clear call, values can overlap the other calls; inactive = mostly above about 0.92.
# Assay: chemical genetic growth profiling, strain panel (AID 1159580);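 note: tested at 20 µM; growth read once vehicle control cultures reached saturation at 30 °C; 1 = growth at the plate median or of vehicle wells; lower values mean less growth of the strain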
# Settings: growth OD
# [1] = S. cerevisiae deletion strains, locus YAL013W, strain DEP1, active compounds read low
# [2] = S. cerevisiae deletion strains, locus YGR078C, strain PAC10, active compounds read low
# [3] = S. cerevisiae deletion strains, locus YJR075W, strain HOC1, active compounds read low
# [4] = S. cerevisiae deletion strains, locus YPL055C, strain LGE1, active compounds read low
# [5] = S. cerevisiae deletion strains, locus YPL241C, strain CIN2, active compounds read low
compound,measurement,setting,value
NC(=O)CI,normalized growth,[1],0.951
same,normalized growth,"S. cerevisiae deletion strains, locus YAL040C, strain CLN3, active compounds read low",0.968
same,normalized growth,"S. cerevisiae deletion strains, locus YCL061C, strain MRC1 (second series), active compounds read low",0.98
same,normalized growth,"S. cerevisiae deletion strains, locus YDR363W, strain ESC2, active compounds read low",0.988
same,normalized growth,"S. cerevisiae deletion strains, locus YER002W, strain NOP16, active compounds read low",0.949
same,normalized growth,[2],0.907 (active)
same,normalized growth,"S. cerevisiae deletion strains, locus YGR229C, strain SMI1, active compounds read low",0.942
same,normalized growth,[3],0.966
same,normalized growth,"S. cerevisiae deletion strains, locus YNL175C, strain NOP13, active compounds read low",0.947
same,normalized growth,"S. cerevisiae deletion strains, locus YNL197C, strain WHI3, active compounds read low",0.936
same,normalized growth,"S. cerevisiae deletion strains, locus YNL224C, strain SQS1, active compounds read low",0.972
same,normalized growth,"S. cerevisiae deletion strains, locus YOR083W, strain WHI5 (second series), active compounds read low",0.792 (active)
same,normalized growth,[4],0.956
same,normalized growth,[5],0.966
NC(=O)CCSCCC(N)=O,normalized growth,[1],0.992
same,normalized growth,"S. cerevisiae deletion strains, locus YBR229C, strain ROT2, active compounds read low",0.995
same,normalized growth,"S. cerevisiae deletion strains, locus YDL101C, strain DUN1, active compounds read low",0.996
same,normalized growth,"S. cerevisiae deletion strains, locus YDL134C, strain PPH21, active compounds read low",1.02
same,normalized growth,"S. cerevisiae deletion strains, locus YDR150W, strain NUM1, active compounds read low",0.999
same,normalized growth,"S. cerevisiae deletion strains, locus YEL061C, strain CIN8, active compounds read low",1.01
same,normalized growth,[2],0.988
same,normalized growth,"S. cerevisiae deletion strains, locus YHR030C, strain SLT2, active compounds read low",0.972
same,normalized growth,"S. cerevisiae deletion strains, locus YHR087W, strain rtc3, active compounds read low",1
same,normalized growth,"S. cerevisiae deletion strains, locus YJR043C, strain POL32, active compounds read low",0.976
same,normalized growth,[3],1
same,normalized growth,"S. cerevisiae deletion strains, locus YLR039C, strain RIC1, active compounds read low",1.02
same,normalized growth,"S. cerevisiae deletion strains, locus YLR058C, strain SHM2 (second series), active compounds read low",0.997
same,normalized growth,"S. cerevisiae deletion strains, locus YLR085C, strain ARP6, active compounds read low",1.06
same,normalized growth,"S. cerevisiae deletion strains, locus YLR262C, strain YPT6, active compounds read low",1.03
same,normalized growth,"S. cerevisiae deletion strains, locus YML094W, strain GIM5, active compounds read low",1.01
same,normalized growth,"S. cerevisiae deletion strains, locus YMR219W, strain ESC1, active compounds read low",1.01
same,normalized growth,"S. cerevisiae deletion strains, locus YMR263W, strain SAP30, active compounds read low",0.991
same,normalized growth,"S. cerevisiae deletion strains, locus YMR307W, strain GAS1, active compounds read low",1.09
same,normalized growth,"S. cerevisiae deletion strains, locus YNL153C, strain GIM3, active compounds read low",0.979
same,normalized growth,"S. cerevisiae deletion strains, locus YNL298W, strain CLA4 (second series), active compounds read low",0.988
same,normalized growth,"S. cerevisiae deletion strains, locus YNL322C, strain KRE1, active compounds read low",1.03
same,normalized growth,"S. cerevisiae deletion strains, locus YNR030W, strain Alg12, active compounds read low",0.981
same,normalized growth,[4],1.02
same,normalized growth,[5],0.995
same,normalized growth,"S. cerevisiae deletion strains, locus YPR135W, strain CTF4, active compounds read low",0.92
same,normalized growth,"S. cerevisiae strains, strain wild type, active compounds read low",1.02
